Source: PubChem
The list is not random: actives were taken first. Their share in the collection is about 3.9%.
HSF1 activator: increases HSF-1 driven luciferase reporter signal; NIH3T3-HGL HSF-1 luciferase reporter, MG132, 8 h; 100% = twice DMSO control signal; activation, % at 9 µM; hit rate 1.7% among 300,000;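 active means mean replicate activation of at least 50% with a set share of replicates each reaching 50%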;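 further: 0% = median of the neutral control wells and 100% = twice that signal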
MITF TRPM1 HTS: MITF TRPM1 promoter activation in melanoma cells; AID 588334; activation, % at 12.5 µM; hit rate 0.75% among 300,000; SK-MEL-5 TRPM1-promoter luciferase, 24 h; % of positive control, neutral wells = 0;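 active means mean activation of at least 80% with every replicate also reaching 80%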;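 further: 0% = neutral control wells and 100% = parthenolide positive control wells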
esBAF inh: blocks esBAF chromatin remodeling in mouse ES cells. Bmi1-luciferase knock-in reporter, 24 h; 100% = twice the neutral-well signal. reporter increase, % at 12.5 µM. hit rate 2% among 350,000. AID 602393; in the data active means activation above about 40%;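 further: 0% = median of the plate's neutral control wells and 100% = double that signal; a rise in the Bmi1 reporter signal indicates esBAF inhibition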
Wnt bcat act: activates Wnt/beta-catenin signaling in a reporter cell assay | activator, plate reader | activation, % at 9.35 µM | hit rate 1.2% among 300,000; in the data active means activation above about 30%, passing the limit was not always enough;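 further: 0% = neutral control wells and 100% = positive control wells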
HSF1 inh: HSF1 inhibition; NIH3T3-HGL HSE-luciferase, MG132-induced, luminescence 8 h; hits give low values; hit rate 0.77% among 300,000; activity change, negative = inhibition, % at 7.5 µM (by protocol);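 active means more than half of replicate wells show activity change below -50%, luminescence cut by over half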;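 further: luciferase reports HSF-1 transcriptional activity via heat shock element; 0% = median of DMSO wells and -100% = zero luminescence signal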
Starred values were filed as active, the others as inactive; ? = inconclusive; nt = no result shown.

SMILES | HSF1 activator | MITF TRPM1 HTS | esBAF inh | Wnt bcat act | HSF1 inh
O=[N+]([O-])/C(C(=C(Cl)Cl)N1CCOCC1)=C1\NCCO1 | -11 | -4 | nt | 0 | -6
c1ccc(Oc2ncnc3ccccc23)cc1 | nt | 1 | 9 | -8 | nt
Cc1cnn(-c2cc(Oc3ccccc3)ncn2)c1 | 18 | ? | 65* | nt | 13
CN(C)C(=O)c1cccc(-c2ccc([C@@H]3[C@@H](CO)N4CCCCN(CC5CCOCC5)C[C@H]34)cc2)c1 | nt | nt | 6 | nt | nt
Cc1cccc(NC(=S)NC(=O)c2oc3ccccc3c2C)n1 | 31 | 72 | 49* | 24 | 11
CCN1[C@@H]2c3ccc(C4=CCCCC4)c(=O)n3C[C@@H]2[C@@H](CO)[C@@H]1C(=O)OC | nt | nt | 20 | nt | nt
COc1ccccc1CCC(=O)OCC(=O)Nc1c(Br)cc(C)cc1Br | 61* | 0 | -11 | -1 | 18
CCn1c(SCC(=O)N2CCOCC2)nc2oc3c(Cl)cc(Cl)cc3c(=O)c2c1=O | 121* | nt | nt | nt | 66
C#CCn1c(=NC(=O)c2ccc(Br)s2)sc2cccc(OC)c21 | 14 | 73 | 54* | 6 | 29
C[C@@H]1CCCCO[C@H](CN(C)C(=O)Nc2ccccc2)[C@@H](C)CN([C@H](C)CO)C(=O)c2cc(NS(=O)(=O)c3ccc(F)cc3)ccc2O1 | nt | nt | -7 | nt | nt
CO[C@H]1CN(C)C(=O)c2cc(NC(=O)Nc3ccccc3F)ccc2OC[C@H](C)N(C)C[C@@H]1C | nt | nt | -2 | nt | nt
c1csc(-c2nc(N3CCCCC3)no2)c1 | 40 | 81* | ? | 35* | 14
O=C(/C(=C(\[O-])c1ccccc1)[n+]1ccc2ccccc2c1)c1ccc([N+](=O)[O-])cc1 | -72 | -14 | nt | -4 | -64*
OCCn1c(-c2ccc3c(c2)OCO3)csc1=Nc1ccccc1 | 8 | 13 | 78* | 22 | -9
CCOC(=O)Nc1sc2c(c1C#N)CCCC2 | 38 | 91* | -8 | nt | 24
O=C(Nc1cc(Cl)ccc1Cl)c1ccco1 | 1 | -10 | -4 | 1 | -6
C[C@@H]1CN([C@@H](C)CO)S(=O)(=O)c2ccc(-c3ccc(F)cc3)cc2O[C@H]1CN(C)C | nt | nt | -5 | nt | nt
COc1ccc2nc(Nc3nc(C)c(C(C)=O)s3)sc2c1 | 0 | 69 | 38 | 56* | -7
Cc1cc(C)n2nc(SCC3COc4ccccc4O3)nc2n1 (centres undefined) | 19 | nt | 63* | 7 | 12
COc1ccc(NC(=O)Nc2ccc3c(c2)CC(=O)N([C@H](C)CO)C[C@@H](C)[C@@H](CN(C)CC2CC2)O3)cc1 | nt | nt | -2 | nt | nt
CC(=O)NCCNC(=O)c1ccc(CSc2nc3ccccc3s2)cc1 | -60 | -8 | -52 | 17 | -59*
COc1ccccc1C1=NC(c2ccc(C)cc2)N=C1C (centres undefined) | 42 | 46 | nt | 52* | 24
c1ccc2c(Cn3ccnc3)cccc2c1 | 5 | 10 | -1 | -1 | 4
CCN(CCCNC(=O)Cn1cc2c(n1)CCCC2)c1cccc(C)c1 | 59* | -8 | -22 | -2 | 45
O=C(CCC1CCCC1)Nc1ccc(Br)cn1 | 20 | ? | 55* | nt | 11
SMILES | HSF1 activator | MITF TRPM1 HTS | esBAF inh | Wnt bcat act | HSF1 inh
O=C(CSc1nccn1Cc1ccccc1)Nc1ccccc1 | 18 | 15 | 15 | 1 | 14
CC(=O)Cn1nnc2sc(-c3ccccc3)cc2c1=O | 10 | 89* | nt | 12 | 0
CN(C)CC(=O)N[C@H]1CC[C@H](CCNC(=O)C2CCCCC2)O[C@@H]1CO | nt | nt | 1 | nt | nt
O=C(CC1CCCCC1)NCc1ccccn1 | -92 | nt | -9 | 0 | -90*
Fc1ccccc1-c1cc2ccccc2cn1 | nt | 55 | 61* | 36* | nt
CC1(C)CC(NC(=O)c2ccccn2)CC(C)(C)N1O | 10 | 1 | -3 | 56* | 0
Clc1ccc2nc(CSc3nnc(-c4c[nH]c5ccccc45)o3)cn2c1 | nt | -3 | 3 | -1 | nt
CS(=O)(=O)Nc1nc2ccccc2[nH]1 | -86 | 4 | 0 | -1 | -82*
CCC1(c2ccccc2)NC(=O)N(CC(=O)NCc2ccccc2OC)C1=O (centres undefined) | 107* | -17 | -5 | -5 | 60
CCN(CC)C(=O)c1c2c(nc3ccccc13)-c1ccccc1CC2 | 4 | -5 | nt | nt | 1
CC(=O)Nc1cccc(OCc2ccc([N+](=O)[O-])cc2)c1 | nt | nt | nt | 43* | nt
